Compound activity from PubChem BioAssay.
This is one part of a sample in which hits are shown more often than they occur.
NPSR antag = blocks cAMP signaling of the human neuropeptide S receptor; CHO-NPSR cells, cAMP TR-FRET, antagonist mode; Potency, µM (titrated, usually from 38.3 µM), without a hit: at the top dose activity change, negative = inhibition, hits mostly inhibitors; 220,000 compounds, 1% hits; also: nearly all actives have a fitted effect of over 50% in size
Target sequence (Q6W5P4 whole entry, looked up): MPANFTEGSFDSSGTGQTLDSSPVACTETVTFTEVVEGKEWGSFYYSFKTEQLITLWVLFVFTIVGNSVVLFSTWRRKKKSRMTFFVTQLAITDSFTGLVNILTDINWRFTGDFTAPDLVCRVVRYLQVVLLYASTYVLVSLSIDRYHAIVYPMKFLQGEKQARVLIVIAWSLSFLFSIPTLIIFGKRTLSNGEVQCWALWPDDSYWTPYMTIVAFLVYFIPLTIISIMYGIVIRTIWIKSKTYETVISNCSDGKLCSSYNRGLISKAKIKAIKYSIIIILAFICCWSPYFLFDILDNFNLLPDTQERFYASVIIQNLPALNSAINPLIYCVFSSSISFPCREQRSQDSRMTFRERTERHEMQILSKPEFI
ERK EGF inh = blocks ERK signaling stimulated by EGF | HEK293-V1b, EGF-stimulated phospho-ERK AlphaScreen | Potency, µM (series often up to 11.5 µM), without a hit: top-dose activity change, negative = inhibition, usual class: inhibitors | 130,000 compounds, 0.41% hits | AID 1454;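 also: plate controls were stimulated vehicle wells for no effect and unstimulated vehicle basal for full effect; nearly all actives have a fitted effect of over 55% in size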
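Phospho-ERK1/2 measured by AlphaScreen (SureFire) after 5 min 25 nM EGF stimulation of V1b-expressing HEK293 cells preincubated 30 min at 37C with titrated compounds; data scaled to DMSO and EGF controls, Hill-fitted AC50.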
Active calls of the source: *; ! = a repeat was not active; [ ] = dose if it differs, or a comment. Calls follow the shape of the dose curve; as a rule, active = well fitted curve in the direction sought with a large enough effect; inconclusive = small, poorly fitted or top-dose-only effect, or another doubt; inactive = no such curve, though single readings can be large; an effect the other way counts as inactive or inconclusive. Unless noted, % is scaled to controls: 0 for no effect and ±100 for the full control effect; potency is read from the fitted curve at half-maximal effect.

What do the screens show for `Oc1c(C(c2ccccc2Cl)N2CCCC2)ccc2cccnc12` (configuration not stated)?
NPSR antag: 10µM*; ERK EGF inh: -10%

Results for O=C1ON=C(c2ccccc2)/C1=C/c1ccc(OS(=O)(=O)c2ccccc2)cc1 ?
NPSR antag: 6.3µM*; ERK EGF inh: 5%

Results for CCCCNc1nc(C)nc2c1nc(-c1ccccc1)n2CCCN(CC)CC ?
ERK EGF inh: 0%

What do the screens show for `COc1ccc(NS(=O)(=O)c2cc(NC(=O)C3CCCO3)ccc2N2CCCCC2)cc1` (configuration not stated)?
NPSR antag: 10µM*; ERK EGF inh: -2%[57.5 µM]

Results for COc1cc(C(=O)O)ccc1O ?
NPSR antag: 12%; ERK EGF inh: 1%

What do the screens show for `Cc1ccc(-n2c(=S)[nH]c3sc4c(c3c2=O)CCC4)cc1`?
NPSR antag: 7.9µM*; ERK EGF inh: 2%

Results for COc1ccc(-n2nc([N+](=O)[O-])c(=NCCC3=CCCCC3)n2O)cc1 ?
NPSR antag: -26%; ERK EGF inh: 28µM*

Results for CS(=O)(=O)Oc1ccc2c(c1)O/C(=C\C=C\c1ccccc1)C2=O ?
NPSR antag: -45%; ERK EGF inh: 7.9µM*

How did CS(=O)(=O)N1CCC[C@@]2(CCN(C(=O)Nc3cccc(C#N)c3)C2)C1 do in these assays?
ERK EGF inh: 0%

What do the screens show for `Nc1nc(-c2ccccc2)c(N=Nc2cccc3ccccc23)s1`?
NPSR antag: inconclusive; ERK EGF inh: 20µM*

What do the screens show for `CC(C)Nc1oc(-c2ccccc2)nc1-c1cccc2ccccc12`?
ERK EGF inh: -2%

How did CC(C)(C)C1C/C(=C/c2ccccn2)C(=O)/C(=C/c2ccccn2)C1 (configuration not stated) do in these assays?
NPSR antag: 2µM*; ERK EGF inh: inconclusive

What do the screens show for `Cc1ccc(NS(=O)(=O)c2cccc(C(=O)NCC(c3cccs3)N(C)C)c2)cc1` (configuration not stated)?
NPSR antag: -37%; ERK EGF inh: -6%

Results for O=C(Nc1ccc2nn(-c3ccccc3)nc2c1)c1ccc2c(c1)OCCO2 ?
NPSR antag: -9%[46.1 µM]

What do the screens show for `Cc1ccc(NC(=O)/C=C/c2ccc3c(c2)OCO3)cc1S(=O)(=O)N1CCOCC1`?
NPSR antag: -18%; ERK EGF inh: 28µM*

How did CCOC(=O)c1c(-c2ccc(C)cc2)csc1NC(=S)NC(=O)c1ccccc1 do in these assays?
NPSR antag: -23%[46.1 µM]

What do the screens show for `COC(=O)c1ccc(C(/C=C/[C@@H](C)C(=O)NCCc2c[nH]c3ccccc23)NC(=O)OCc2ccccc2)cc1` (some centres not stated)?
ERK EGF inh: -6%

Results for OC[C@H]1NC[C@@H](O)[C@@H](O)[C@H]1O ?
ERK EGF inh: 1%

What do the screens show for `CC(C)(C)c1ccc(NS(=O)(=O)c2ccc(N)cc2)cc1`?
NPSR antag: 25%; ERK EGF inh: 9%[57.5 µM]

What do the screens show for `CCc1ccccc1NC(=S)NCC1CCN(c2ccc(OC)cc2)C1` (configuration not stated)?
NPSR antag: -53%; ERK EGF inh: 14µM*

How did Cc1ccc(C(=O)N/N=C\c2ccc(-c3ccc(Cl)c(Cl)c3)o2)cn1 do in these assays?
NPSR antag: inconclusive; ERK EGF inh: 18µM*

What do the screens show for `CCCn1c(-c2ccc(F)cc2)nc2c(NCCCCN(C)C)nc(C)nc21`?
ERK EGF inh: 4%

What do the screens show for `O=C(COc1ccccc1[N+](=O)[O-])N/N=C/c1ccc(O)c([N+](=O)[O-])c1`?
NPSR antag: -23%; ERK EGF inh: 19%

Results for CC[n+]1ccc(/C=C2\Sc3ccccc3N2CCCS(=O)(=O)[O-])c2ccccc21 ?
NPSR antag: -6%; ERK EGF inh: -6%

What do the screens show for `C[n+]1cc2c3c(ccc2c2ccc4cc5c(cc4c21)OCO5)OCO3`?
NPSR antag: inconclusive; ERK EGF inh: 25µM*!

How did Cc1csc2c(N3CCN(C(=O)c4ccc(C(C)(C)C)cc4)CC3)ncnc12 do in these assays?
NPSR antag: 22%; ERK EGF inh: 28µM*

What do the screens show for `COC(=O)CNC(=O)C(NC(=O)OCc1ccccc1)C(C)C` (configuration not stated)?
NPSR antag: -2%; ERK EGF inh: 0%

Results for COc1ccc(-n2nc([N+](=O)[O-])c(=NCCc3ccc(C)cc3)n2O)cc1 ?
NPSR antag: 1%; ERK EGF inh: inconclusive

What do the screens show for `COc1ccc(C(=O)N2CCC3(CCCN(Cc4cc(C(F)(F)F)cc(C(F)(F)F)c4)C3)CC2)cc1`?
ERK EGF inh: 7%

How did CO[C@]1(NC(=O)C(C(=O)O)c2ccc(O)cc2)C(=O)N2C(C(=O)O)=C(CSc3nnnn3C)COC21 (some centres not stated) do in these assays?
ERK EGF inh: 0%

How did CC(C)C[C@H](NC(=O)c1nc[nH]c1C(=O)NCCCCCNC(=O)OC(C)(C)C)C(=O)OC(C)(C)C do in these assays?
NPSR antag: inconclusive; ERK EGF inh: -1%[57.5 µM]

What do the screens show for `COc1cccc([C@@H]2Oc3ccc(OC)cc3C(=O)[C@H]2OC(=O)NS(=O)(=O)c2ccc(C)cc2)c1`?
ERK EGF inh: -5%
